# Many of the other results were omitted from the sample, so hits are more common in it than they were.
# mHTT CaM bind – inhibitors of human mutant huntingtin-calmodulin interaction; P42858; AlphaScreen His-mHTT/GST-CaM binding, luminescence; inhibition, % at 15 µM; 190,000 compounds, 3.6% hits; AID 1671202
# Pf apPOL inh – Pf-apPOL DNA polymerase inhibition | inhibition, % at 10 µM | Recombinant Pf-apPOL, molecular beacon fluorescence, 1.5 h | AID 1794808 | 210,000 compounds, 0.25% hits
# Hits are given with their value; - = inactive; . = not tested or not shown; ! = not confirmed by another sample. Cut-off read from the data, not from the text of the source: active = inhibition above about 50%; inactive = the rest.
SMILES,mHTT CaM bind,Pf apPOL inh
Cc1cc(C)cc(C(=O)Nc2c3c(nn2-c2cccc(C)c2C)CS(=O)(=O)C3)c1,-,-
COc1ncccc1CNC(=O)c1sccc1C,-,-
CC(C)Oc1ccc(CNC(=O)c2ccc3c(c2)nc2n3CCCC2)cc1,-,-
CCCCOc1ccccc1/C=c1\sc2nc(=O)c(C)nn2c1=O,-,-
N#Cc1c(SCC(=O)Nc2nccs2)sc2c(O)cc(=O)[nH]c12,51,.
O=C(Nc1nnc(C(F)(F)F)s1)c1c(O)c2ccccc2[nH]c1=O,-,-
Cc1scc2nc(C(=O)Nc3ccccc3)nc(N3CCCC3)c12,-,-
Cc1oc(C2CCN(C(=O)Nc3cccc(F)c3C)CC2)nc1C(=O)N(C)C,-,-
Cc1ccc(C)c(Cc2c(C)nc3c(C(=O)NC(C)C)cnn3c2C)c1,79.0,-
Cc1ccc(C(=O)N2CCCC2c2ccccc2F)cc1 (centres undefined),-,-
CCOc1ccccc1NC(=O)N1CCC2(CC1)Nc1cc(F)ccc1-n1cccc12,52,-
CC(C)=CCc1cc2c(cc1O)oc(=O)c1c3ccc(O)cc3oc21,.,-
O=C(Nc1nccs1)C(=S)N1CCOCC1,-,.
CC(C)n1c(=O)c(NCc2ccccc2Cl)nc2ccncc21,-,-
CCOC(=O)C(C#N)=CNc1ccc2c(c1)CCN2C(C)=O,.,-
CCC(C)NC(=O)c1ccc2c(c1)nc(C)n2-c1cccc(C)c1 (centres undefined),-,-
CCOc1ccccc1N1CCN(Cc2cc3c(cc2[N+](=O)[O-])OCO3)CC1,51.0,-
O=C(COc1ccc2c(c1)OCO2)NCCOc1ccc(-c2ccccn2)nn1,100,-
O=C(Nc1ccc(F)cc1)c1ccc(-c2cnc(N3CCCCC3)nc2)cc1,-,-
Cc1ccc(-c2nc(C(=O)NC(C)C)c3n2CCCCC3)cc1,-,-
COC(=O)c1cnc2nc(C)ccc2c1Nc1ccc(OC)cc1,-,-
O=C(Cc1ccc(F)cc1)N1CCCC(c2ccnc(Nc3ccccc3)n2)C1 (centres undefined),96,-
Cc1nc(N)[nH]c(=O)c1Oc1ccccc1,-,-
O=C1CSC(c2cc3c(cc2[N+](=O)[O-])OCO3)N1c1ccccc1 (centres undefined),-,-
O=C(CCN1CCCCC1)N1CCCC1c1nc(-c2ccccc2)n[nH]1 (centres undefined),-,-
SMILES,mHTT CaM bind,Pf apPOL inh
Cc1cccc(S(=O)(=O)NC2CCN(c3ccccc3)C2=O)c1 (centres undefined),-,59.8
CCOc1ccc(NC(=O)CSc2nnc(-c3ccco3)c(-c3ccco3)n2)cc1,82,-
Cc1nn(-c2ccc(Nc3ccc(NC(=O)c4ccccc4F)cc3)nn2)c(C)c1C,-,-
O=C1CCCC2=C1C(c1ccccc1[N+](=O)[O-])n1ncnc1N2 (centres undefined),-,-
CC1(C)CC(=NOC(=O)c2cc3ccccc3oc2=O)c2ccoc2C1,-,-
Cc1ccc(C(NC(=O)C(C)C)c2cc(Cl)c3cccnc3c2O)cc1 (centres undefined),-,-
O=C(Cc1ccccc1Cl)N1CCCC(COc2ccc(C(=O)N3CCCC3)cc2)C1 (centres undefined),-,-
Cc1ccc(Cn2cc(-c3noc(C4CCCC4)n3)nn2)cc1,-,-
CN(C)CCN(C(=O)CCc1ccccc1)c1nc2c(Cl)cccc2s1,61.7,-
O=C(Nc1ccccc1Cl)c1cnc(-c2ccc(F)cc2)nc1-c1ccncc1,-,-
CCOc1ccc(N2CC(c3nnc(NC(=O)c4cccc(Cl)c4)o3)CC2=O)cc1 (centres undefined),77,-
COc1cc(/C=C2/C(=O)N(c3ccccc3)N=C2C)cc(OC)c1O,52,-
COc1ccc(-c2nc(-c3cccc(-c4ccn[nH]4)c3)no2)c(C)c1,-,-
COc1ccccc1-c1cnn2c(C)cc(C)nc12,-,-
COc1ccc(C2Nc3ccc(Br)cc3C3C=CCC32)cc1[N+](=O)[O-] (centres undefined),86.0,-
CC(C)(C)NC(=O)C1CC(=O)N(Cc2ccccc2)C1 (centres undefined),-,-
C[C@@H](c1ccccc1)N1C[C@@H](COCc2ccccc2)Oc2cc(N3CCC[C@H]3C(N)=O)ccc2S1(=O)=O,-,-
C#CCn1cc(/C=C2\C(=O)NC(=O)N(c3ccc4c(c3)OCO4)C2=O)c2ccccc21,-,-
O=C(NC1CCCCC1)C1CC(=O)N(CCc2c[nH]c3ccc(F)cc23)C1 (centres undefined),-,-
COc1ccc2c(c1)=CC(=Cc1[nH]c(SC(C)=O)nc1O)C(=O)N=2,100.0,-
COc1cc(C(=O)Nc2nc3ccccc3n2C)cc(OC)c1OC,57.1,-
CC(C)(C)c1ccc(OCNC(=O)c2ncn[nH]2)cc1,73.0,-
CCNC(=O)C1CCCc2c1[nH]c1ccc(Cl)cc21 (centres undefined),100!,-
C=CCOc1ccc(/C=C2/C(=O)N(c3ccccc3)N=C2C)cc1OC,-,-
O=C(NCc1ccncc1)c1ccc(N2CCNC(c3ccccc3)C2)nc1 (centres undefined),-,-
SMILES,mHTT CaM bind,Pf apPOL inh
O=C(CN1CCCCC1c1nc(-c2cccc(F)c2)no1)Nc1ccc(F)cc1 (centres undefined),-,-
CCCn1c(C2CCN(C(=O)Nc3cc(F)ccc3F)C2)nc2cccnc21 (centres undefined),-,-
COCCN=C1Nc2ccccc2CNC12CCN(C(=O)Cc1cccc(C)c1)C2 (centres undefined),-,-
COc1cccc(C(=O)N2CCC(CCOc3ccc(F)cc3)CC2)c1,-,-
NC(=O)c1c(N)sc2c1CCCCC2,64,-
COc1ccc(Oc2c(C)oc3cc(OC)ccc3c2=O)cc1,-,-
O=C(COc1ccc(F)cc1)N1CCC(CCOc2ccccc2)CC1,70,-
CCCSc1nnc2c(n1)OC(c1cc(OC)c(O)c(OC)c1)Nc1ccccc1-2 (centres undefined),-,-
COC(=O)C1=C(C)Nc2ncnn2C1c1ccc(OC(F)F)c(OC)c1 (centres undefined),-,-
C=CCN1C(=O)/C(=C/c2ccc(O)cc2)SC1=Nc1ccccc1,78.0,-
CC(C)c1cc(C2CCCN2C(=O)c2cc(-c3ccc4c(c3)OCO4)on2)on1 (centres undefined),-,-
CCCC(C)Sc1nc2nc(C)cc(C)n2n1 (centres undefined),-,.
CCCc1nc2cccnc2n1C1CCN(C(=O)CCc2ccc(OC)cc2)C1 (centres undefined),-,-
COc1cccc(-c2nc(C=Nc3ccc(C(=O)N(C)c4ccccc4)cc3)c(O)o2)c1,-,-
CC(=O)NC(c1ccccc1Cl)c1cc([N+](=O)[O-])c2cccnc2c1O (centres undefined),100.0,-
C=CCOc1c(Cl)cc(/C=C2\C(=O)ON=C2C)cc1OC,-,-
COc1ccc(-c2ccc([C@H]3[C@@H]4C=CCC[C@@]4(C)C(=O)N3Cc3ccccc3)c(F)c2)cc1,-,-
CN(C)c1ccc(NC(=O)CN2CCN(C3c4ccccc4-c4ccccc43)CC2)cc1,-,-
Cc1cccc(N(CC(=O)Nc2ccccc2Cl)S(=O)(=O)c2ccccc2)c1C,-,-
CCc1ccc(-n2c(C)nc3cc(C(=O)NCc4ccc5c(c4)OCO5)ccc32)cc1,-,-
COc1ccc(C(Nc2ccccn2)c2ccc3ccc(C)nc3c2O)cc1C (centres undefined),81.0,-
O=C(CC(c1ccccc1)c1ccccc1)NCCn1nc(-c2ccco2)ccc1=O,69,-

# Compound activity (PubChem)
